# The full list was thinned out, with hits kept by preference.
# TbPYK inhibitor: qHTS of Trypanosoma Brucei Inhibitors. pyruvate kinase (Trypanosoma brucei), Q57TT1. TbPYK enzyme, Kinase-Glo Plus ATP luminescence, 45 min. Potency, µM (top dose mostly 76.8 µM), usual class: inhibitors. actives 0.12% (n = 410,000); also: nearly all actives have a fitted effect of over 50% in size
#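 Quantitative HTS: titrated library compounds versus trypanosomal pyruvate kinase in TEA buffer (pH 7.2) containing KCl, MgCl2, BSA and Tween-20. Reactions were initiated with ADP, 130 uM final. Kinase-Glo Plus luminescence was read after 45 min at RT.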
# Shiga toxin inh: A qHTS for Small Molecule Inhibitors of Shiga Toxin. Vero cells, Shiga toxin protein synthesis inhibition reporter. inhibition, % at 38.7 µM. actives 9.2% (n = 290,000); in the data active = inhibition mostly above about 28%, no sharp cut-off; inactive = mostly below about 43%
# Giardia FBPA inh: qHTS Assay for Inhibitors of Fructose-1,6-bisphosphate Aldolase from Giardia Lamblia; purified Giardia FBPA; A8B2U2; Potency, µM (highest dose often 59.6 µM), actives largely listed as inhibitors; actives 0.71% (n = 290,000); AID 2451, 2010; also: nearly all actives have a fitted effect of over 55% in size
# Target sequence (A8B2U2 whole entry, looked up): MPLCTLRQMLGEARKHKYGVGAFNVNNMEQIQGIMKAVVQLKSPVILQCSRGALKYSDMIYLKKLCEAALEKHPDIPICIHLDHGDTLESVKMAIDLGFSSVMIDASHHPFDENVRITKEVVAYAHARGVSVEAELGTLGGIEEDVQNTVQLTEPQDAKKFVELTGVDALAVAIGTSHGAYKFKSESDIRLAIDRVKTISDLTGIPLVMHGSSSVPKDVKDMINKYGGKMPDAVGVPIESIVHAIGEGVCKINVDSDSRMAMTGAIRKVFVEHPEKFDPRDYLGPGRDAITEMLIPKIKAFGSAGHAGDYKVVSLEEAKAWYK
#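 Giardia FBPA (40 nM reagent) was preincubated 10 min at RT with compound (up to 57.5 uM final), then substrate plus GAPDH/TPI/NAD/arsenate coupling system with diaphorase/resazurin was added; resorufin fluorescence (525/598 nm) was read after 20 min.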
# LmPK inh: qHTS Assay for Inhibitors of Leishmania Mexicana Pyruvate Kinase (LmPK); AID 1721, 2009; purified LmPK, Kinase-Glo ATP luminescence, 1 h; Potency, µM (titrated, usually from 57.5 µM), hits mostly inhibitors; actives 0.37% (n = 290,000)
#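 Pyruvate kinase activity monitored as ATP production (luciferase luminescence). Conditions: 0.1 nM enzyme, 0.5 mM PEP, 0.1 mM ADP, 1 h, RT; normalized against uninhibited and no-enzyme wells.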
# Cycloheximide cs: Cycloheximide Counterscreen for Small Molecule Inhibitors of Shiga Toxin; cell reporter, cycloheximide protein synthesis inhibition counterscreen; max response, %; actives 12% (n = 300,000); AID 2314, 2010; in the data active = max response mostly above about 13%, no sharp cut-off; inactive = mostly below about 14%; also: read at 38.3 µM for the half of the compounds with a filed dose
# Sm TGR block: qHTS Assay for the Inhibitors of Schistosoma Mansoni Peroxiredoxins. purified TGR, DTNB reduction, TNB absorbance 405 nm. Potency, µM (highest dose often 114 µM), usual class: inhibitors. actives 3% (n = 360,000). AID 485364, 2010; also: nearly all actives have a fitted effect of over 60% in size
#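 Kinetic colorimetric format: TGR-catalysed, NADPH-driven DTNB reduction monitored via TNB absorbance. Enzyme dispensed at 20 nM; compound exposure 15 min at room temperature before reaction start.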
# Numbers stand for hits; 0 = inactive; ? = inconclusive; - = no result given; + = active, no number; [ ] = another dose, or the depositor's remark. Unless noted, calls follow the shape of the dose curve; as a rule, active = well fitted curve in the direction sought with a large enough effect; inconclusive = small, poorly fitted or top-dose-only effect, or another doubt; inactive = no such curve, though single readings can be large; an effect the other way counts as inactive or inconclusive.
SMILES,TbPYK inhibitor,Shiga toxin inh,Giardia FBPA inh,LmPK inh,Cycloheximide cs,Sm TGR block
CCOc1ccccc1C(=O)Nc1cccc2cccnc12,0,19.0,0,0,20.3,0
CO/N=C(\C(=O)N[C@@H]1C(=O)N2C(C(=O)OCOC(=O)C(C)(C)C)=C(C)CS[C@H]12)c1csc(N)n1,0,-,-,-,-,-
Oc1ccc2ccccc2c1C=Nc1ccccc1Br,0,0,0,0,0,0
C=CCn1c(-c2cccn(Cc3cccc(Cl)c3)c2=O)n[nH]c1=S,8.9µM,0,0,0,0,0
COc1ccc(-c2noc(N(C)CC(=O)Nc3cccc(C(F)(F)F)c3)n2)cc1,0,0,0,0,21,0
NNC(=O)COc1cccc2cccnc12,0,0,0,0,0,0
O=C(Nc1ccc(-c2nc3ccccc3s2)c(OC(=O)c2ccccc2)c1)c1ccccc1,0,0,0,0,29.5,0
COc1ccc(-c2cc(C(=O)Oc3ccccc3)c3cc(C)ccc3n2)cc1,0,-,-,-,-,0
O=C1CSC2(C(=O)N(Cc3ccccc3)c3ccccc32)N1c1ccc(Cl)cc1 (stereo not given),0,-,-,-,-,0
CCOC(=O)C1CCN(C(c2ccc(C)cc2)c2sc3nc(-c4ccco4)nn3c2O)CC1 (stereo not given),0,-,-,-,-,0
Cc1ccccc1OCC(=O)N/N=C/c1ccccn1,0,35,0,0,0,0
CN(/N=C/c1cccnc1)c1cnc2ccccc2n1,0,64.4,0,0,47.4,0
CO/N=C/NC(=O)C1=NOC(CNc2ncc(C(F)(F)F)cc2Cl)C1 (stereo not given),0,0,0,0,0,?
O=C(Nc1cccnc1N1CCOCC1)c1cc2ccccc2oc1=O,0,47.1,0,0,26.1,0
Cc1cc(Cl)cc2sc(NC(=O)c3ccco3)nc12,0,50.1,0,0,51.4,0
Nc1c(Cl)ncnc1N/N=C/c1cccnc1,0,0,0,0,15.1,50.1µM
O=C(CSc1nc2c([nH]c3ccccc32)c(=O)n1-c1ccc(Cl)cc1)NCc1ccccc1,0,-,-,-,-,0
Cc1ccc(C(=O)N/N=C/c2nc3ccccc3n2C)cc1,?,0,0,0,0,0
COc1cccc(C2=NOC(C(=O)N3CCOCC3)C2)c1 (stereo not given),0,141,0,0,63,0
Cc1cc(C)c2c(=O)n(CC(=O)Nc3cccc(F)c3)sc2n1,?,0,0,0,0,0
O=C(COc1ccc(-c2nnco2)cc1)Nc1c(Cl)cccc1C(F)(F)F,0,-,-,-,-,0
Cc1cc(=O)[nH]c(S/C=C/c2ccccc2)n1,0,58,0,13µM,28,0
Cc1ccc(NP(=O)(c2ccccc2)c2nc3ccccc3s2)cc1 (stereo not given),0,62,0,0,31,16µM
O=c1c2cc(N3CCOCC3)ccc2[nH]c(=S)n1Cc1ccccn1,0,+,?,0,17,0
Cc1ccccc1OCC(=O)OCC(=O)c1ccc[nH]1,0,-,-,-,-,0
SMILES,TbPYK inhibitor,Shiga toxin inh,Giardia FBPA inh,LmPK inh,Cycloheximide cs,Sm TGR block
CCCCNC(=O)c1nc(C2CCN(S(=O)(=O)c3ccc(F)c(F)c3)CC2)oc1-c1ccccc1,0,-,-,-,-,-
Cc1ccc(NC(=O)c2cc3nc(C)cc(C)n3n2)cc1,0,101,0,0,47,0
CCOC(=O)c1[nH]c2ccc(OCC)cc2c1NC(=O)CN1CCC2(CC1)OCCO2,0,0,0,0,0,0
CCc1nc2ccc(C(=O)NCc3ccccc3C)cc2nc1CC,0,-,-,-,-,0
Cc1ccc(/C=C/c2onc(C)c2S(=O)(=O)N2CCC(C(=O)N3CCN(c4ccccc4F)CC3)CC2)cc1,0,-,-,-,-,0
COc1ccc2nc(-c3ccc(N(C)C)cc3)sc2c1,-,25.3,0,-,31.6,-
CO/N=C1/CC2(CC3CC(C/C=C(/C)CC(C)/C=C\C=C4\COC5C(O)C(C)=CC(C(=O)O3)C45O)O2)OC(/C(C)=C/C(C)C)C1C (stereo not given),0,-,-,-,-,-
O=C(Nc1ccc2cn[nH]c2c1)c1ccccc1F,0,40,0,0,60,0
CCOc1ccc(C(O)c2nccn2C)cc1 (stereo not given),0,108,0,0,42,0
COc1cc(NC(=O)c2ccc([N+](=O)[O-])o2)ccc1NC(=O)c1cccs1,0,0,0,0,0,0
CC1CC(C)C(=O)[C@H](C(O)CC2CC(=O)NC(=O)C2)C1 (stereo not given in full),-,-,0,-,-,-
O=C(/C=C/c1ccccc1)c1ccc(NC2=NCCCS2)cc1,0,30.0,0,0,25.8,0
CCOC(=O)N1CCc2[nH]c3ccc(C)cc3c2C1,0,0,0,0,0,0
O=[N+]([O-])c1cccc(/C=C/c2ccncc2)c1,0,0,0,0,21.6,0
C=CCNc1nc(-c2ccc3c(c2)OCCO3)cs1,0,-,-,-,-,-
CCOc1ccccc1CNC(=O)c1oc2ccc3c(c2c1C)C(=O)CC(C)(C)O3,0,-,-,-,-,0
O=C(CCNC(=O)c1ccc([N+](=O)[O-])cc1)NC1CCCc2ccccc21 (stereo not given),0,-,-,-,-,0
COC/C=C/C1=CC2=CC(=O)C(C)(OC(=O)c3ccco3)C(=O)C2=CO1 (stereo not given),-,0,?,0,0,3.2µM
O=C(CSc1ncccn1)n1c2c(c3ccccc31)CCCC2,0,52,0,0,33,0
Cc1[nH][nH]c(=O)c1C(c1ccc(-c2ccc(C(=O)O)cc2)o1)c1c(C)[nH][nH]c1=O,?,0,5.61µM,0,0,15.8µM
OCCN(Cc1nc(-c2ccc3c(c2)OCO3)no1)Cc1cccs1,0,36,0,0,0,0
COC(=O)c1ccc(CNC(=O)CCc2c[nH]c3ccccc23)cc1,0,0,0,0,0,0
O=C(Nc1ccc(SC(F)F)cc1)c1ccc(F)cc1,0,145,0,0,37,0
Clc1ccc(-c2nc3ccccn3c2CN2CCCCC2)cc1,0,0,0,0,19,0
CCNC(=S)NNC(=O)c1cc(-c2cccnc2)nc2ccccc12,0,0,0,0,0,0
SMILES,TbPYK inhibitor,Shiga toxin inh,Giardia FBPA inh,LmPK inh,Cycloheximide cs,Sm TGR block
CCOc1ccc(N(CC(=O)Nc2cccc(C)c2)S(C)(=O)=O)cc1,0,86,0,0,54,0
Cc1ccc(OCc2nc(-c3ccc(Cl)cc3)n[nH]2)cc1,0,63.4,0,0,20.3,0
O=c1[nH][nH]c(=O)c2c(NS(=O)(=O)c3ccccc3)cccc12,0,62,0,0,36,-
COc1ccc2nc(N)sc2c1,0,0,0,0,0,0
COc1cc(C(=O)Nc2ccc(NC(C)=O)cc2)ccc1OCc1ccccc1,0,0,0,0,0,0
COc1cc2c(cc1OC)-c1cc(Nc3ccccc3)nc(=O)n1CC2,0,0,0,0,0,0
O=C(/C=C/c1ccc2c(c1)OCO2)NCCSCc1ccc(Cl)cc1Cl,0,0,0,0,0,0
COCC1CCN(C(=O)c2cc(COc3ccc(C)c(C)c3)on2)C1 (stereo not given),0,0,-,0,0,0
